# Shiga inhibitor: A qHTS for Small Molecule Inhibitors of Shiga Toxin; 9.2% of 290,000 active; inhibition, % at 38.7 µM; Vero cells, Shiga toxin protein synthesis inhibition reporter; in the data active means inhibition mostly above about 28%, no sharp cut-off; inactive means mostly below about 43%; further: 0% is about no effect
# Pf growth 48h: Primary qHTS for delayed death inhibitors of the malarial parasite plastid, 48 hour incubation; P. falciparum luciferase growth in erythrocytes, 48 h; Potency, µM (top dose mostly 28.7 µM), inactives show at the highest dose activity change, negative = inhibition, usual class: inhibitors; AID 504832, 2011; 5.9% of 310,000 active; further: potency means the concentration at half of the fitted maximal effect; on the % scale 0 is the no-effect control and ±100 the full control effect
#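 Firefly luciferase activity from engineered P. falciparum reports growth; inhibitors lower the luminescent signal. Cultures contained 2% hematocrit erythrocytes at 0.1% final parasitemia.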
# Cycloheximide cs: Cycloheximide Counterscreen for Small Molecule Inhibitors of Shiga Toxin; AID 2314, 2010; 12% of 300,000 active; max response, %; cell reporter, cycloheximide protein synthesis inhibition counterscreen; in the data active means max response mostly above about 13%, no sharp cut-off; inactive means mostly below about 14%; further: read at 38.3 µM for the half of the compounds with a filed dose; 0% is about no effect
# Pf growth 96h: Primary qHTS for delayed death inhibitors of the malarial parasite plastid, 96 hour incubation. P. falciparum luciferase reporter growth, 96 h. Potency, µM (highest dose often 28.7 µM), inactives show top-dose activity change, negative = inhibition, hits mostly inhibitors. 6.9% of 320,000 active. AID 504834, 2011; further: potency means the concentration at half of the fitted maximal effect; on the % scale 0 is the no-effect control and ±100 the full control effect
#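 Two-generation exposure (96 h) targets delayed-death phenotype. Reporter parasites carrying integrated firefly luciferase, in red cells at 2% hematocrit and 0.05% parasitemia final, kept at 37 C, 5% CO2; luminescence loss indicates inhibition.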
# HCMV antiviral: qHTS Assay for inhibitors of the human cytomegalovirus (HCMV); 4.5% of 410,000 active; HFF cells, HCMV-luciferase reporter, 72 h; stronger effect = lower value; AID 1259415, 2018; activity change, negative = inhibition, % at 57.5 µM; in the data active means activity change below about -60%; inconclusive means no clear call, values can overlap the other calls; inactive means above about -39%; further: on the % scale 0 is the no-effect control and ±100 the full control effect
#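 HFF cells seeded 16 h at 37C, treated with compounds, infected with luciferase-reporter HCMV at MOI 1 PFU/cell; luciferase read at 72 h post infection, normalized to buffer-only and Salinomycin controls.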
# An asterisk follows results filed as active; i = inactive; ? = inconclusive; . = no result given; + = active, no number. In the library only some 20% were active in any assay of this set; here they are far more common. Unless noted, the call rests on the fitted dose curve; in most records, active means well fitted inhibition curve with a large enough effect; inconclusive means small, poorly fitted or top-dose-only effect, or another doubt; inactive means no such curve, though single readings can be large or run the other way.
SMILES,Shiga inhibitor,Pf growth 48h,Cycloheximide cs,Pf growth 96h,HCMV antiviral
Clc1ccc(C2=Nn3c(nnc3-c3n[nH]c4c3CCC4)SC2)cc1Cl,-8,12µM*,-4,?,?
c1ccc2c(Nc3ccc(N4CCOCC4)cc3)nc(N3CCOCC3)nc2c1,-7,?,3,-24%,19
Clc1cccc(Nc2cc3c(cn2)ncn3Cc2ccco2)c1,.,.,.,.,29
O=C(O)c1cc(N/N=C/c2ccc3c(c2)OCO3)ccc1Cl,+,i,80*,439%,98
O=C(Nc1ccccc1N1CCOCC1)c1ccc([N+](=O)[O-])cc1,-5,38%,-3,143%,-101*
O=C(CSCc1ccccc1F)NCc1ccc(F)cc1,55,60%,43*,?,?
Cc1ccc(CNC(=O)c2ccc(N3Cc4ccccc4Oc4ncccc43)s2)cc1,.,.,.,.,-4
O=C(CN1C(=O)NC2(CCCCCC2)C1=O)N1CCCCC1,.,-8%,.,-11%,-4
O=S(=O)(c1ccc2c(c1)OCCO2)N1CCN(S(=O)(=O)c2c(F)ccc(O)c2F)CC1,5,.,3,.,.
COc1ccc(-c2cc(C(=O)N3CCCCC3)no2)cc1OC,77*,105%,39*,-4%,124
Cc1ccc2nc(-c3ccsc3)c(NC3CCCC3)n2c1,51*,57%,29,21%,-28
COC(=O)[C@@]12CCCCN1[C@H](c1ccc(-c3ccc(F)cc3)cc1)[C@@H]1C(=O)N(C)C(=O)[C@@H]12,.,?,.,13µM*,0
O=C(NCc1ccco1)C1CCCN(S(=O)(=O)c2ccc(-n3cnnn3)cc2)C1 (centres undefined),-9,-16%,7,?,-1
COc1ccccc1N1CCN(C(=O)c2cc3c(C)nc4ccccc4c3o2)CC1,-4,?,-1,11%,-61*
Cc1cc(/C=C2\Sc3ccccc3N2C)cc(C)[n+]1CC1CCCO1 (centres undefined),-7,?,-1,?,-100*
Cc1ccc(S(=O)(=O)N2CCCCC2)cc1NC(=O)C1=NN(c2ccccc2)C(=O)CC1,.,?,.,?,-7
CN(C)CCNc1nc(-c2ccco2)c2c(c1C#N)CC(C)(C)OC2,-14,-4%,-4,?,-100*
CCOC(=O)CCCCCC(=O)Nc1ccc2c(c1)C(=O)N([C@H](C)CO)C[C@@H](C)[C@H](CN(C)S(=O)(=O)c1cn(C)cn1)O2,.,.,.,.,8
Fc1ccc(-[n+]2nc(Nc3ccccc3)sc2-c2c3ccccc3cc3ccccc23)cc1,41*,?,32*,?,-98*
O=C(NCCc1nc2ccccc2[nH]1)Nc1ccccc1,-16,.,2,.,6
Cc1nnc(NC(=O)c2ccccc2Br)s1,92,65%,24*,58%,43
COc1ccc(-n2ncc3c(NCc4ccco4)ncnc32)cc1,90*,87%,39*,262%,49
COc1ccc(C2=Nn3c(nnc3-c3ccccc3Cl)SC2)cc1OC1CCCC1,.,.,.,.,-94*
Cc1cnc(CNC(=O)c2ccc3oc(Cc4ccc(Cl)cc4)nc3c2)cn1,-1,-18%,4,?,12
COC(=O)[C@]12CCCCC=C1N(Cc1ccccc1)C(=O)[C@H](CC(=O)N1CCN(C(=O)c3ccco3)CC1)C2,.,.,.,.,-8
SMILES,Shiga inhibitor,Pf growth 48h,Cycloheximide cs,Pf growth 96h,HCMV antiviral
COc1cccc(OC)c1C(=O)Nc1cc(Cl)ccc1N1CCOCC1,-5,0%,2,26%,-11
CC1(C)CC(=O)C(C(N)=NC(=O)c2ccccc2)=C(O)C1,70*,27%,39*,46%,?
Cc1[nH]n(-c2ccccc2)c(=O)c1/C=C1\C=NN=C1c1ccccc1,98*,17%,67*,21%,9
Cc1ccc(CN2CCN(CC(=O)Nc3ccc(C)c(C)c3)S2(=O)=O)cc1,.,.,.,.,+
Cc1noc(C)c1NC(=O)N(C)C[C@H]1Oc2ccc(NC(=O)C3CCCCC3)cc2C(=O)N([C@H](C)CO)C[C@@H]1C,.,.,.,.,0
COc1cc2c(cc1OC)CN(c1nc(CN3CCCC3)nc3sc(C)c(C)c13)CC2,-9,?,-1,?,-23
